Assay in all cases: DAPPL (digital affinity profiling via proximity ligation, sequencing); 10 mM Tris-HCl pH 7.5, 50 mM NaCl, 1 mM DTT, 4% glycerol, room temperature, 30 min; GST-TFs on glutathione beads, 16-mer random dsDNA library, 0.1% formaldehyde crosslink after washing; high values mean tight binding
One experiment has as its target T1, FEV (Homo sapiens, UniProt Q99581 1-238).
T1 sequence: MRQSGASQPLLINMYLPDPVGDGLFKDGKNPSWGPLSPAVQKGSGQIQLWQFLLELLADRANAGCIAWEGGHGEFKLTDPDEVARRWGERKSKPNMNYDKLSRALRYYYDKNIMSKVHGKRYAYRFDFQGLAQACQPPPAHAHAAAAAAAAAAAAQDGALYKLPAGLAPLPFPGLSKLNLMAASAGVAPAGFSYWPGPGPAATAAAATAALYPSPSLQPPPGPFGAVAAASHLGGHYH
Particulars: protein: recombinant; tags: N-terminal GST; dsDNA, one strand shown. In short, it runs like this: (§1)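 Each value of binding signal is a hexamer's read frequency for a factor divided by the same hexamer's frequency in the tag-only sample. Barcoded, bead-captured GST fusions of human transcription factors made in yeast were pooled with that sample and incubated with 200 nmole of a random double-stranded 16-mer DNA library in Tris/NaCl/DTT/glycerol buffer at room temperature for 30 min. Washing, 0.1% formaldehyde crosslinking, proximity ligation, PCR and Illumina NextSeq500 sequencing followed.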

The next experiment deals with ETV5 (Homo sapiens, UniProt P41161 1-510). The following applies: protein: recombinant; tags: N-terminal GST; dsDNA, one strand shown. A digest of the protocol: as §1
Another experiment concerns the target HSF1 (Homo sapiens, UniProt Q00613 1-529). Particulars: protein: recombinant; tags: N-terminal GST; chain copies: 3; dsDNA, one strand shown. A digest of the protocol:
as §1

For another experiment, the target named is T2, SPIC (Homo sapiens, UniProt Q8N5J4 1-248).
T2 sequence: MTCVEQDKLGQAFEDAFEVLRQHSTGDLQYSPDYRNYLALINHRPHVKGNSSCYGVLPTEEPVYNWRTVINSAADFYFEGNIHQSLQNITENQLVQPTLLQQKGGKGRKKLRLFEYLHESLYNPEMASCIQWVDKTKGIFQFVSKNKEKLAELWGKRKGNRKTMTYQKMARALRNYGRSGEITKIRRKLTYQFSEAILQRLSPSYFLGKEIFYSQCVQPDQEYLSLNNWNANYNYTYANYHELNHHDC
Particulars: protein: recombinant; tags: N-terminal GST; dsDNA, one strand shown. A digest of the protocol:
as §1

A further experiment has as its target ELF4 (Homo sapiens, UniProt Q99607 1-663). The following applies: protein: recombinant; tags: N-terminal GST; dsDNA, one strand shown. A digest of the protocol:
as §1

In the next experiment the target is T3, ELK4 (Homo sapiens, UniProt P28324-2 1-405).
T3 sequence: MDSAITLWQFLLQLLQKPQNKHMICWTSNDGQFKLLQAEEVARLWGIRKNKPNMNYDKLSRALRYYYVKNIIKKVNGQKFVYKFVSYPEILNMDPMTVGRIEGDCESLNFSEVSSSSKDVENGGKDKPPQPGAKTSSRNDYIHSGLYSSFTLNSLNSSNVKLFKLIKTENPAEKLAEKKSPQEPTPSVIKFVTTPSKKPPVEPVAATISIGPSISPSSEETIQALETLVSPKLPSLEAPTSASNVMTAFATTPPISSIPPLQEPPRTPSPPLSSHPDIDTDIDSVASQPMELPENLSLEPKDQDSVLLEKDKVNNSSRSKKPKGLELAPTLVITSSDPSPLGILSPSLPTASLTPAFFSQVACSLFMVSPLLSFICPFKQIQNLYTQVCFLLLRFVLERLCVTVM
Particulars: protein: recombinant; tags: N-terminal GST; dsDNA, one strand shown. In short, it runs like this:
as §1

The next experiment concerns the target T4, ETV2 (Homo sapiens, UniProt O00321 1-342).
T4 sequence: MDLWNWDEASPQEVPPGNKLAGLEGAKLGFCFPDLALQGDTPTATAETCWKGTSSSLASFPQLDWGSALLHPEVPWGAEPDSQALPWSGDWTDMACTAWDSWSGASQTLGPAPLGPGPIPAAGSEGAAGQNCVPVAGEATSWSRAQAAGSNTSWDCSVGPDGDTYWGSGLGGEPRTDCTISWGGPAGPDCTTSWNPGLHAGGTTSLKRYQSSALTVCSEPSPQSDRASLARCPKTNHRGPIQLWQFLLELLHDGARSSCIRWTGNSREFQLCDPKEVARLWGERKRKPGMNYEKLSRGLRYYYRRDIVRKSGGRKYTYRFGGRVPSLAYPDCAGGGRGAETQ
The following applies: protein: recombinant; tags: N-terminal GST; dsDNA, one strand shown. In short, it runs like this:
as §1

The next experiment has as its target T5, ELF3 (Homo sapiens, UniProt P78545 1-371).
T5 sequence: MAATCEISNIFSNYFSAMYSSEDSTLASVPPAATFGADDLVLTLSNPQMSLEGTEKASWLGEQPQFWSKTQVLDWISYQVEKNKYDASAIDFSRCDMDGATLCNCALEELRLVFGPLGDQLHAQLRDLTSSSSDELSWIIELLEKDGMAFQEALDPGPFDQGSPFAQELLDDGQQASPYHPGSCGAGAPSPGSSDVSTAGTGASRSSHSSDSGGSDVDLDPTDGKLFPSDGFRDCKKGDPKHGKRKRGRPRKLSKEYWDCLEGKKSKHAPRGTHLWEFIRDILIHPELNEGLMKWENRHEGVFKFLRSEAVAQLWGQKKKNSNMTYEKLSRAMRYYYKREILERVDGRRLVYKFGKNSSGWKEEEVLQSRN
The following applies: protein: recombinant; tags: N-terminal GST; dsDNA, one strand shown. In short, it runs like this: as §1

A further experiment deals with CRX (Homo sapiens, UniProt O43186 1-299). The following applies: protein: recombinant; tags: N-terminal GST; dsDNA, one strand shown. A digest of the protocol: as §1
The target of another experiment is ETV1 (Homo sapiens, UniProt P50549 1-477). The following applies: protein: recombinant; tags: N-terminal GST; dsDNA, one strand shown. A digest of the protocol: as §1
A further experiment concerns the target T6, ERF (Homo sapiens, UniProt P50548 1-548).
T6 sequence: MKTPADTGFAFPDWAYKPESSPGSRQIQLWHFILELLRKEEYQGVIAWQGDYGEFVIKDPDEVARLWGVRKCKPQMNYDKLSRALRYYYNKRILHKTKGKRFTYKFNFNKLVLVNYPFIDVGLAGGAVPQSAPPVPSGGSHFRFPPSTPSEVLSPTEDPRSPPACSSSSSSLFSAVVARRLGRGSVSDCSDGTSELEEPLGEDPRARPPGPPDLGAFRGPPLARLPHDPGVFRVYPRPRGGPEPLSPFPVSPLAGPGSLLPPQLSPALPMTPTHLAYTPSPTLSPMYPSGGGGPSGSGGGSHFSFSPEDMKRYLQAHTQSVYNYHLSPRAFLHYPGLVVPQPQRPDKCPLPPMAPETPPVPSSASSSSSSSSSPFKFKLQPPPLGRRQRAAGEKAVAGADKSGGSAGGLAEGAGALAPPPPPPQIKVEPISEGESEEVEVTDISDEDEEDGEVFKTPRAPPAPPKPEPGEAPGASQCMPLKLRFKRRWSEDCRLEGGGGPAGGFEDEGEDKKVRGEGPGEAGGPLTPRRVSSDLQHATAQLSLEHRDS
Particulars: protein: recombinant; tags: N-terminal GST; dsDNA, one strand shown. A digest of the protocol:
as §1

The next experiment deals with T7, ETV3L (Homo sapiens, UniProt Q6ZN32 1-361).
T7 sequence: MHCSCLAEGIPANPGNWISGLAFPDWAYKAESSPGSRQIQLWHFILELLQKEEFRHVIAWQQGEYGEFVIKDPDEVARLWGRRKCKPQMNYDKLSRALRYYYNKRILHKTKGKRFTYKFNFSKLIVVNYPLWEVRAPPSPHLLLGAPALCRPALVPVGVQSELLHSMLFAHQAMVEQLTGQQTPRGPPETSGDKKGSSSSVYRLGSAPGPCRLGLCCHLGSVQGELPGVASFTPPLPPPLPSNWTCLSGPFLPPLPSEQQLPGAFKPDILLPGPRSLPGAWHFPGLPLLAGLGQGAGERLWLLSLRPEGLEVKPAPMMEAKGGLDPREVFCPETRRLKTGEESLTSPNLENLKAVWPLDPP
Particulars: protein: recombinant; tags: N-terminal GST; dsDNA, one strand shown. In short, it runs like this:
as §1

Another experiment concerns the target T8, ETS2 (Homo sapiens, UniProt P15036 1-469).
T8 sequence: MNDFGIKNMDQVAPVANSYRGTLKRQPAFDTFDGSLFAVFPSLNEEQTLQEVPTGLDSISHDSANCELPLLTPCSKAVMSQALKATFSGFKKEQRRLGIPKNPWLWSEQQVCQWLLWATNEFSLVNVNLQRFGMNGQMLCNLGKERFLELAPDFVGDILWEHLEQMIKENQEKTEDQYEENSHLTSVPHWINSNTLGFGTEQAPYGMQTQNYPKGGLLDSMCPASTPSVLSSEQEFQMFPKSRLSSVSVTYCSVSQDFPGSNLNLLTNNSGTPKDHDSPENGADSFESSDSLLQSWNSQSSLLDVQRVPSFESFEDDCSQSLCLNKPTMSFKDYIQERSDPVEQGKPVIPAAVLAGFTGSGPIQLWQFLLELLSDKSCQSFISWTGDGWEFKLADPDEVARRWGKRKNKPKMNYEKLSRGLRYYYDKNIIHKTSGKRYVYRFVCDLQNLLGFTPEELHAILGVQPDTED
The following applies: protein: recombinant; tags: N-terminal GST; dsDNA, one strand shown. A digest of the protocol: as §1

A further experiment addresses T9, SPDEF (Homo sapiens, UniProt O95238 1-335).
T9 sequence: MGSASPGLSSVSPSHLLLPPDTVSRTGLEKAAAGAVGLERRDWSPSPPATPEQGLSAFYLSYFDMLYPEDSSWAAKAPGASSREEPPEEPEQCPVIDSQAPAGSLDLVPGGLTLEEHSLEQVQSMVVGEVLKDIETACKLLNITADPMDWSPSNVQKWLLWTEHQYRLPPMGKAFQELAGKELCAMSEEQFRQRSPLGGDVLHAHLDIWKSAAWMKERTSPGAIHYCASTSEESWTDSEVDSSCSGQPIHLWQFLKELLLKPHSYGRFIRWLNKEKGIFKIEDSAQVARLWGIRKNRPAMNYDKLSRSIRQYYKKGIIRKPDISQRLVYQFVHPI
The following applies: protein: recombinant; tags: N-terminal GST; dsDNA, one strand shown. A digest of the protocol: as §1

Another experiment addresses T10, ETV7 (Homo sapiens, UniProt Q9Y603 1-341).
T10 sequence: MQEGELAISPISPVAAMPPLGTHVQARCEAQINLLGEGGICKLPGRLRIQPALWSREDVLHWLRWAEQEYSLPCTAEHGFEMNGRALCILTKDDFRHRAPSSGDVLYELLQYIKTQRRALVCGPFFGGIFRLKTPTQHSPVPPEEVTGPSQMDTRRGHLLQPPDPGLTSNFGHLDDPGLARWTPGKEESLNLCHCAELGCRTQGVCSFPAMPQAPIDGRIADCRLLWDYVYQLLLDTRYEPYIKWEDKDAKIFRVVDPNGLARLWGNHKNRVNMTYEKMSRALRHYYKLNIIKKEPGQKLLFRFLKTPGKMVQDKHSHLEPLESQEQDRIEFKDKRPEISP
Particulars: protein: recombinant; tags: N-terminal GST; dsDNA, one strand shown. A digest of the protocol: as §1

For another experiment, the target named is T11, ELF5 (Homo sapiens, UniProt Q9UKW6-2 1-255).
T11 sequence: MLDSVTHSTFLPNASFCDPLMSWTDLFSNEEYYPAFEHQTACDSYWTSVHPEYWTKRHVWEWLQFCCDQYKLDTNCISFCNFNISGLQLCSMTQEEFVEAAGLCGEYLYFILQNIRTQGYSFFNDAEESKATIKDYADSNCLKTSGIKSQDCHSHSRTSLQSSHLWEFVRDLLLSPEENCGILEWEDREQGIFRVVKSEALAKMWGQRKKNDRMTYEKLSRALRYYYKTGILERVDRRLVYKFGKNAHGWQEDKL
The following applies: protein: recombinant; tags: N-terminal GST; dsDNA, one strand shown. A digest of the protocol: as §1

For a further experiment, the target named is T12, ETV3 (Homo sapiens, UniProt P41162-2 1-143).
T12 sequence: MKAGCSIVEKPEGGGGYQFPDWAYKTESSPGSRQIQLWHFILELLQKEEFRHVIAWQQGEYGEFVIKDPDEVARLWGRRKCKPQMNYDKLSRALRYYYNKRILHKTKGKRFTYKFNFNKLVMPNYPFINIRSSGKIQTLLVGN
Particulars: protein: recombinant; tags: N-terminal GST; dsDNA, one strand shown. In short, it runs like this: as §1

The next experiment has as its target ETV6 (Homo sapiens, UniProt P41212 1-452). The following applies: protein: recombinant; tags: N-terminal GST; dsDNA, one strand shown. In short, it runs like this: as §1

ELF4, sequence (Q99607 whole entry): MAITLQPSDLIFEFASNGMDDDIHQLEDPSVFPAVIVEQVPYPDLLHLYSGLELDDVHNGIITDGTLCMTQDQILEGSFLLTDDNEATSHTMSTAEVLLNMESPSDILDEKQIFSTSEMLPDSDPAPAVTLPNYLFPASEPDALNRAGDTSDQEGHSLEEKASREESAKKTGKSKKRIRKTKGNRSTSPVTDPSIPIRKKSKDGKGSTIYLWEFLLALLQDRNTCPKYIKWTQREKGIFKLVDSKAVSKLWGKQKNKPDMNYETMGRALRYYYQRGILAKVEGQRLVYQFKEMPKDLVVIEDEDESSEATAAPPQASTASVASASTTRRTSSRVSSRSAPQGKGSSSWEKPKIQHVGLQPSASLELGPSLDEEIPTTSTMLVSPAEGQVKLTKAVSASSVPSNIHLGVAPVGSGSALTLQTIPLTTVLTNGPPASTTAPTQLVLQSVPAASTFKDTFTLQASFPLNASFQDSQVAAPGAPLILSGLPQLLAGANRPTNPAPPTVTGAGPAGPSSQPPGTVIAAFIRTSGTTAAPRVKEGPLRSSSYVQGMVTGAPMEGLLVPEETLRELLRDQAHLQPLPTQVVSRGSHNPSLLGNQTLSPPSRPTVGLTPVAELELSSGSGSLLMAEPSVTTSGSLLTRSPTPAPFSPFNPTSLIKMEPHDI
ETV6, sequence (P41212 whole entry): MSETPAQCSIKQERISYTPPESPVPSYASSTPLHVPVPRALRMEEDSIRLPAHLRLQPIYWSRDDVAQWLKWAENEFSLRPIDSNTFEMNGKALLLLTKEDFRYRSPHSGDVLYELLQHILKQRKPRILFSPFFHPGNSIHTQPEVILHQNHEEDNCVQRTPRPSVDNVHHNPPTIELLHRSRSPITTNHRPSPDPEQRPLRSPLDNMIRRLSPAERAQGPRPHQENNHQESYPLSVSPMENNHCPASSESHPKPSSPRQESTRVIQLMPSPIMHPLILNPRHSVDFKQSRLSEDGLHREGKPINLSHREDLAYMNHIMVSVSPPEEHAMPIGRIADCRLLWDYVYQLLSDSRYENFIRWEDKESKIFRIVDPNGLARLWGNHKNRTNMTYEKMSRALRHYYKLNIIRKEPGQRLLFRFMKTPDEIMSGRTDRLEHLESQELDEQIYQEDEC
ETV5, sequence (P41161 whole entry): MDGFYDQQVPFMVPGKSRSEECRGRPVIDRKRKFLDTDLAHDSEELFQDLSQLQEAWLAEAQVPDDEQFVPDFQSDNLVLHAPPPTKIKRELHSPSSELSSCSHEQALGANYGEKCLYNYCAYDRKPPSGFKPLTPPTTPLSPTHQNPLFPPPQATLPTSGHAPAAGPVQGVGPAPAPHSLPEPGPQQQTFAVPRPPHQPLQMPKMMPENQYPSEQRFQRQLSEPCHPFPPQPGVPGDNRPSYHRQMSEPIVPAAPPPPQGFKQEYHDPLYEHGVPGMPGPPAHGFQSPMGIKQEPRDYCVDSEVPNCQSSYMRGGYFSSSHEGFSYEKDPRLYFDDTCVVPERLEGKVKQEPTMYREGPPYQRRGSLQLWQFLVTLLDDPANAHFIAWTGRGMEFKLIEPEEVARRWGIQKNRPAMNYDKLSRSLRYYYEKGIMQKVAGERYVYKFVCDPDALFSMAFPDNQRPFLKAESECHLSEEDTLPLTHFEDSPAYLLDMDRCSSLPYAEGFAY
ETV1, sequence (P50549 whole entry): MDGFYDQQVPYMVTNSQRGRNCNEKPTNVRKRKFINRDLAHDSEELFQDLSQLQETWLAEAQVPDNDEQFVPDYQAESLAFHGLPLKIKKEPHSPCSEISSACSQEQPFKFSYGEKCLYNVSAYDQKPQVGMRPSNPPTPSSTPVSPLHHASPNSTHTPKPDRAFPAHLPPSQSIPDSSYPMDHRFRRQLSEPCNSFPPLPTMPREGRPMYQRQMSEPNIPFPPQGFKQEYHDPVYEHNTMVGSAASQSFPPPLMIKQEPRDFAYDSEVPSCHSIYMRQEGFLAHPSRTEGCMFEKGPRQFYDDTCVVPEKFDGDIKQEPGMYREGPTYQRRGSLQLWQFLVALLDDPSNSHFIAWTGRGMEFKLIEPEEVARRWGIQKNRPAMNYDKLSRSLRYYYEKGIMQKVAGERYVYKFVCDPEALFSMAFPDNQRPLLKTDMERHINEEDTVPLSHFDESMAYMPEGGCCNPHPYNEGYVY
HSF1, sequence (Q00613 whole entry): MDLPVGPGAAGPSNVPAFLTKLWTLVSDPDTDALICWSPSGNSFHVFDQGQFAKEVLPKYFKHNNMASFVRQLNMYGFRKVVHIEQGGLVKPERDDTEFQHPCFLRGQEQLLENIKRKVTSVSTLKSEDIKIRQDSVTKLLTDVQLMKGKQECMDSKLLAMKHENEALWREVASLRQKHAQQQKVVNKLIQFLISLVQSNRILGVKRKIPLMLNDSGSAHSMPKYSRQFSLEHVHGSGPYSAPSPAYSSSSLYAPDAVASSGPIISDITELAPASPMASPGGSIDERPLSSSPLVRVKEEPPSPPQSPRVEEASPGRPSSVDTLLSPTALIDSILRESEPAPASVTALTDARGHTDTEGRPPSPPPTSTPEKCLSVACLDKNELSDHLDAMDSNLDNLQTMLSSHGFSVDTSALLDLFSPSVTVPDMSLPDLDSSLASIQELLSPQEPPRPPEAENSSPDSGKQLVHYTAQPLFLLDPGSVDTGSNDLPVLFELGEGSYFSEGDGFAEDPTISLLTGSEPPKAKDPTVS
CRX, sequence (O43186 whole entry): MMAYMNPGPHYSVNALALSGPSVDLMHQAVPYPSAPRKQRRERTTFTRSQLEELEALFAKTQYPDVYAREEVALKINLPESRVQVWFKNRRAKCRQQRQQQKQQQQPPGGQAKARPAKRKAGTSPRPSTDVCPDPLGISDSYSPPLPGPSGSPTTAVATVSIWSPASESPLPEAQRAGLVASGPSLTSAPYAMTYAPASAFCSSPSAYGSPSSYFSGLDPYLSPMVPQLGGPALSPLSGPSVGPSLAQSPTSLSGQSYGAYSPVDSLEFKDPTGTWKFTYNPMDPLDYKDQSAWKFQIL

Take TTGTTA: the binding signal with FEV was 1.3 fold enrichment (6-mer frequency, TF over GST control); in the experiment with ETV5, 1.31 fold enrichment (6-mer frequency, TF over GST control); with HSF1, 1.34 fold enrichment (6-mer frequency, TF over GST control); in the experiment with SPIC, 1.31 fold enrichment (6-mer frequency, TF over GST control); with ELF4, 1.32 fold enrichment (6-mer frequency, TF over GST control); in the experiment with ELK4 it was 1.47 fold enrichment (6-mer frequency, TF over GST control). Besides, the binding signal is 1.35 fold enrichment (6-mer frequency, TF over GST control) with ETV2; 1.08 fold enrichment (6-mer frequency, TF over GST control) in the experiment with ELF3; 1.61 fold enrichment (6-mer frequency, TF over GST control) in the experiment with CRX; 1.35 fold enrichment (6-mer frequency, TF over GST control) with ETV1; 1.28 fold enrichment (6-mer frequency, TF over GST control) in the experiment with ERF; 1.35 fold enrichment (6-mer frequency, TF over GST control) with ETV3L. For the same sequence, the binding signal is 1.34 fold enrichment (6-mer frequency, TF over GST control) with ETS2; 1.26 fold enrichment (6-mer frequency, TF over GST control) in the experiment with SPDEF; 1.35 fold enrichment (6-mer frequency, TF over GST control) in the experiment with ETV7; 1.29 fold enrichment (6-mer frequency, TF over GST control) with ELF5; 1.3 fold enrichment (6-mer frequency, TF over GST control) with ETV3; 1.33 fold enrichment (6-mer frequency, TF over GST control) with ETV6.

The values are drawn from article PMC7862700, “An all-to-all approach to the identification of sequence-specific readers for epigenetic DNA modifications on cytosine”.
